Here are results for three compounds from PubChem BioAssay.

For orientation: inhibition means the relative decrease from the control value, in per cent. What is called viability is a read-out of living cells in per cent, often relative to untreated cells.

A short description of assay [1]: signal quenchers or enhancers, Cy5 substrate/SSB – biochemical, NIH Clinical Collection, E. coli SSB, artefact control for HCV NS3 helicase inhibitor project (AID 743268). The note with it: Cy5-oligo bound E. coli SSB, fluorescence interference.
The test system of assay [2] is Hepatitis C virus NS3 helicase. Briefly: blockers of NS3h binding to DNA – biochemical, fluorescence polarization, NIH Clinical Collection, primary screen (AID 743270). The note with it: NS3 helicase binding to Cy5-dT15 DNA, stronger effect = higher value, concentration not given here. A general note: Polarisation of emitted light reports the rotation of a fluorescent probe.
Assay [3] has as its target Single-stranded DNA-binding protein (Escherichia coli (strain K12)) (UniProt P0AGE0). Briefly: SSB-ssDNA binding inhibitors – biochemical, fluorescence polarization, NIH Clinical Collection, counter-screen for HCV NS3 helicase inhibitor project (AID 743271; in the data active = inhibition above about 28%). The settings on record: E. coli SSB-DNA binding, stronger effect = higher value, concentration not given here.
Assay [4] is described as follows: compounds distorting NS3 helicase fluorescence signal – biochemical, NIH Clinical Collection, artefact control for HCV NS3 helicase inhibitor project (AID 743272).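 Also: HCV NS3 helicase with a Cy5 labelled single stranded DNA probe.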 The note with it: fluorescence interference counterscreen, HCV NS3 helicase assay; stronger effect = lower value.
Assay [5] is described as follows: Wnt pathway potentiators raising nuclear beta-catenin – imaging, WNT3A-conditioned medium, mouse C2C12, NPC library, primary screen (AID 1117326; in the data active = nuclear beta-catenin stimulation mostly above about 4.2%, no sharp cut-off; inactive = mostly below about 10%). The note with it: stronger effect = higher value.
Assay [6] in a line: stimulators of insulin release from INS-1E, primary screen, cell-based, 5 mM glucose, NPC library (AID 1117329;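 active = compound raises insulin release from rat beta cells at 5 mM glucose, no numeric limit stated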). The settings on record: rat INS-1E insulin secretion, at 10 µM, stronger effect = higher value.
A short description of assay [7]: growth inhibition of GSK3B-pretreated HCT116 cells – cell-based, CellTiter-Glo, 0.2 to 20 µM (AID 1117336;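 active = compounds lowering colon cancer cell viability after pretreatment blocking the GSK3B kinase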). The settings on record: HCT116 viability after GSK3B inhibitor, at 20 µM, stronger effect = higher value.
The nature of assay [8]: inhibition of endothelial tube formation, primary screen, imaging, VEGF stimulated, CD31 staining, tube area, NPC library (AID 1117340;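 active = compound that reduces growth-factor-driven endothelial tube area in a mixed cell culture, no cutoff stated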). The settings on record: VEGF-stimulated ADSC/ECFC co-culture, at 10 µM, stronger effect = higher value.
Assay [9] in a line: GLP1 release stimulators, primary, NCI-H716, NPC library (AID 1117341;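 active = compound raises GLP1 secretion from the human gut endocrine cells, with no numeric limit stated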). The settings on record: NCI-H716 cells, at 10 µM, stronger effect = higher value.
A short description of assay [10]: HCT116 colon cancer cell growth inhibition, primary screen, CellTiter-Glo luminescence, NPC library (AID 1117342;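 active = compounds that lower survival of HCT116 colon cancer cells in the luminescence readout, no numeric limit stated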). The note with it: at 20 µM (top of the series). Background: ATP-based viability assays read luminescence as a measure of living cells.
Assay [11] can be described thus: reduced SW480 viability measured with CellTiter-Glo, NPC library, primary (AID 1117343;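 active = compounds that lower viability of the colon cancer cells in the luminescence readout, with no numeric limit stated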). The settings on record: CellTiter-Glo luminescence; at 20 µM (top of the series).
Assay [12] is described as follows: NPC library primary testing for decreased DLD-1 cell viability via CellTiter-Glo (AID 1117346;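 active = compounds that lower survival of DLD-1 colon cancer cells in the luminescence readout, no cutoff given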). The note with it: DLD-1 viability, CellTiter-Glo luminescence; at 20 µM (top of the series).
The target in assay [13] is 6-phosphogluconate dehydrogenase, decarboxylating (Homo sapiens) (UniProt P52209). Briefly: inhibition of human phosphogluconate dehydrogenase – biochemical, recombinant enzyme, NADPH absorbance, primary screen (AID 1159550;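 active = at least 20% inhibition of 6-phosphogluconate dehydrogenase activity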). The settings on record: recombinant 6PGD, NADPH absorbance 341 nm; at 10 µM; stronger effect = higher value.
Chain of 6-phosphogluconate dehydrogenase, decarboxylating (Homo sapiens) (P52209 whole entry, looked up): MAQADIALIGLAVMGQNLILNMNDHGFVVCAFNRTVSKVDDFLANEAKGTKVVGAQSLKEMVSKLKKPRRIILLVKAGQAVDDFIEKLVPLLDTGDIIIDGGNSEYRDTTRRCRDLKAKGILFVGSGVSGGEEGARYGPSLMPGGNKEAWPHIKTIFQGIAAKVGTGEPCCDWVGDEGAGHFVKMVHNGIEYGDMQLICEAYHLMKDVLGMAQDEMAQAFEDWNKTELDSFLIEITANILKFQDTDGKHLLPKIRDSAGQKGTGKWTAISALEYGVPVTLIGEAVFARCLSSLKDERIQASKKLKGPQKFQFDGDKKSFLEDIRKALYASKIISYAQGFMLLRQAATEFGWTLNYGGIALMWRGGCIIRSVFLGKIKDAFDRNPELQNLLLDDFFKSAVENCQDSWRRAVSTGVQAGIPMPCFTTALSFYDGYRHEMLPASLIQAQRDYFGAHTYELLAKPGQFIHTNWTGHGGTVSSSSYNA
Assay [14] can be described thus: EMT-state selective cytotoxicity in co-culture – imaging, PC-3E GFP, TEM4-18 mCherry, primary screen (AID 1345086;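 active = compounds killing one labelled cell type while sparing the other, by normalised counts and ratio limits, not self-fluorescent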;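 also: cells exposed to compound for 72 h before imaging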;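 as to red/green cell ratio (normalised): normalised mesenchymal count divided by normalised epithelial count so high means epithelial killing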). The note with it: PC-3E GFP / TEM4-18 mCherry co-culture, imaging cell counts, at 1 µM.
A short description of assay [15]: MELAS cybrid and Rieske KO viability enhancers – cell-based, MELAS cybrids, Rieske KO mouse fibroblasts, CellTiter-Glo, primary screen (AID 1508586;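 active = mean z-score across replicates of 1.96 or higher in either the MELAS or the Rieske mutant cell line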;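 also: z relative to plate mean and SD of compound and empty wells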). The settings on record: low glucose.
The target of assay [16] is NAD(+) hydrolase SARM1 (Homo sapiens) (UniProt Q6SZW1). Kind of assay: blocking NAD cleavage by SARM1 SAM-TIR – cell lysate, NAD-Glo luminescence (AID 1508614;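 active = compound whose remaining NAD level is above about 45 nM, limit read from the data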;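 also: higher remaining NAD means stronger inhibition of SARM1 NADase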). The settings on record: SAM-TIR HEK293T lysate NADase, at 1 µM, stronger effect = higher value.
Chain of NAD(+) hydrolase SARM1 (Homo sapiens) (Q6SZW1 whole entry, looked up, the tested form may be a part): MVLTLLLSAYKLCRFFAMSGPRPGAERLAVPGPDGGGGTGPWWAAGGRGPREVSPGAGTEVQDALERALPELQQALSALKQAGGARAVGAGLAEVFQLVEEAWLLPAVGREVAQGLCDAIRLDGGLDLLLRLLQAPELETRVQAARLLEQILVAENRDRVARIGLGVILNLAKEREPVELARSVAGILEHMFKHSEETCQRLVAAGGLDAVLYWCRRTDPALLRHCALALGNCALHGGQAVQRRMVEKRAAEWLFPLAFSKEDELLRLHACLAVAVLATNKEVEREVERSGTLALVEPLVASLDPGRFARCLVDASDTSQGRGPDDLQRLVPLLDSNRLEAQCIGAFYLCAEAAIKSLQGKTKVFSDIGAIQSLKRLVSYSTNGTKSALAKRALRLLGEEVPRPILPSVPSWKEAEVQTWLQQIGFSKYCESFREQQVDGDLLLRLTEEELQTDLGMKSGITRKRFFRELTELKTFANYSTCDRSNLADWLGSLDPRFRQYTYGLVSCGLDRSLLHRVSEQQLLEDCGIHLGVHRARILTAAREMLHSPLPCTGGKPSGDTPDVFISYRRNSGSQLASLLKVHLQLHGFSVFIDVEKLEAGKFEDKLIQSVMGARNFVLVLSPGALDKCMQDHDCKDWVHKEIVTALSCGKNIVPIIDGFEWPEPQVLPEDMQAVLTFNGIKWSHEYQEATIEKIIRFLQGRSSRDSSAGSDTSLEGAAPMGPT
The target of assay [17] is Mitogen-activated protein kinase 7 (Homo sapiens) (UniProt Q13164). Kind of assay: Gal4-ERK5 driven luciferase induction – cell-based, HTS, primary screen (AID 1508626;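 active = luciferase signal above three times the same-plate solvent-only control wells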;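 also: luciferase driven by Gal4-ERK5 fusion binding five Gal4 sites before minimal TATA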). The note with it: HeLa Gal4-ERK5 transactivation, 18 h, at 5 µM, stronger effect = higher value.
Chain of Mitogen-activated protein kinase 7 (Homo sapiens) (Q13164 whole entry, looked up, the tested form may be a part): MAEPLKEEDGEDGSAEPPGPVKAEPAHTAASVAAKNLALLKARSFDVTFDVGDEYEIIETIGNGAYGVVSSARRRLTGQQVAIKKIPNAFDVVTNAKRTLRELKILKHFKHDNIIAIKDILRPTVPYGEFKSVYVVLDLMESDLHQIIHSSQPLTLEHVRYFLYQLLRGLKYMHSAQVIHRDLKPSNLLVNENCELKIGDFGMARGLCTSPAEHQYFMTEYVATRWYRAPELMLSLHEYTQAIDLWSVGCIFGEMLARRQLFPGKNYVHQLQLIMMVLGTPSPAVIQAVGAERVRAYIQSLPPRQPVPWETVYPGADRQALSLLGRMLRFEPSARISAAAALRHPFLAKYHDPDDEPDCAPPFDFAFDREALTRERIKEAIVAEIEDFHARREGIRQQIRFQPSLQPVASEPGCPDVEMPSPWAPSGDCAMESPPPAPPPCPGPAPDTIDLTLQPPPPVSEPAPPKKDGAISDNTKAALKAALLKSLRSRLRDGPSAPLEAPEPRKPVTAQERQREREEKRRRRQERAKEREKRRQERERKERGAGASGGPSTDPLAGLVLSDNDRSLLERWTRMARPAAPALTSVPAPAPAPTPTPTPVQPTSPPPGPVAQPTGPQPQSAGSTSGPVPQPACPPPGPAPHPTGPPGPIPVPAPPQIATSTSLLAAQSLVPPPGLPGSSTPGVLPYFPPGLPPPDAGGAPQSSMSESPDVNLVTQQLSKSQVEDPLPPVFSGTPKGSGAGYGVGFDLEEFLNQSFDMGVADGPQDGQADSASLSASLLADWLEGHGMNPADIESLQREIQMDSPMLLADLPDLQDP
The test system of the next assay is F380Y. Kind of assay: BK channel mutant inhibitors and activators – cell-based, U2OS BacMam, thallium flux, beta subunits, selectivity assay, profiling panel (AID 1259406;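 active = thallium flux through the channel raised or lowered by more than 3 SD from vehicle-only wells, actives on both sides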;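 also: initial slope of Thallos dye fluorescence rise after thallium is added; log ratio against the mean of 0.3% DMSO vehicle wells on the same plate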). The settings on record: U2OS BacMam BK variants, at 30 µM.
Assay [18] can be described thus: P. berghei load reduction in hepatocytes – cell-based, HepG2, luciferase luminescence, HepG2 viability, primary screen (AID 624349; in the data active = parasite load remaining mostly below about 12%, no sharp cut-off; inactive = mostly above about 10%;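 also: 100% = mean of DMSO negative control wells on the same plate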). The settings on record: P. berghei liver stage in HepG2, luciferase luminescence, concentration not given here; parasite load remaining: stronger effect = lower value; viability: measured here: HepG2 viability without parasites.
Assay [19] can be described thus: viability loss with induced miR-34 in A549 – imaging, A549 dox-inducible miR-34, nuclei and caspase counts, primary screen (AID 1347080;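 active = compounds whose cell count with miR-34 switched on is under 0.7 times the count with it off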). The note with it: A549 miR-34 inducible, Hoechst nuclei count, 48 h.
[20] abbreviates: MELAS cybrid survival, CellTiter-Glo 48 h, stronger effect = higher value.
Where [21] appears, read: Rieske KO mouse fibroblast survival, CellTiter-Glo 72 h.
[22] abbreviates: stronger effect = lower value, cell number ratio, induced over uninduced.
Where [23] appears, read: measured here: relative caspase fold change +Dox/-Dox.
The mark [24] stands for this setting: measured here: total cells with miR-34 induction, stronger effect = lower value.
Setting [25] is: measured here: total cells without miR-34 induction.

Several values for one entry are separate records, joined by “and”; a condition that tells them apart may be missing. Equal values may be shown once. Activity calls are given as the source filed them. Unless noted, no rule for the calls is given here.

As for `CN(C)CCOC(c1ccccc1)c1ccccc1`, the values for the fluorescence ratio in [1] and in [4] were 1.02 (inactive) and 0.99 (inactive), respectively. Also, the inhibition in assay [2] is -1.19% (inactive); in assay [3] it was 5.29% (inactive); in assay [13], 11.2% (inactive). Besides, the nuclear beta-catenin stimulation in [5] (at 10 µM) was 0.5% (inactive); in [5] (stimulation, at 2 µM), -1%. The insulin secretion stimulation in [6] was 14.4% (inactive). Also, in [7], the viability decrease is -17.4% (inactive). Besides, the tube area decrease in assay [8] was 1% (inactive). In addition, the GLP1 secretion stimulation in assay [9] was 4.4% (inactive). Further, the inhibition of viability in assay [10] is 36.7% (inactive). The values for the viability decrease (inhibition) in assay [11] and in assay [12] were 57.8% (active) and 1% (inactive), respectively. Besides, in assay [14] (actives lie on both sides, counts scaled to control wells, 1 = unselective), the red/green cell ratio (normalised) is 1.07 (inactive). Also, the normalised cell number in [14] (measured here: epithelial PC-3E GFP cell survival) is 1.28; in [14] (measured here: mesenchymal TEM4-18 mCherry cell survival), 1.37. In addition, the z-score in assay [15] (setting [20]) is -0.301 (inactive) and 0.806 (inactive) and -0.802 (inactive); in assay [15] (setting [21]), 0.641 and 0.428 and 1.04. Besides, the remaining NAD in assay [16] was 10 nM (inactive). The luciferase signal in [17] was 36 AU (inactive). The log fold change Tl+ flux in the assay with F380Y is 0.0428 (inactive).
With `CC1(C)O[C@@H]2C[C@H]3[C@@H]4C[C@H](F)C5=CC(=O)C=C[C@]5(C)[C@H]4[C@@H](O)C[C@]3(C)[C@]2(C(=O)CO)O1`, the parasite load remaining in assay [18] was 33.4% (inactive) and 143% (inactive). In addition, the viability in assay [18] is 88.6% and 103%. Besides, the figures for the fluorescence ratio in assay [1] and in assay [4] were 1.07 (inactive) and 0.99 (inactive), respectively. Moreover, the inhibition in assay [2] was -0.45% (inactive); in assay [3], -1.24% (inactive); in assay [13], -16.5% (inactive). In addition, the nuclear beta-catenin stimulation in assay [5] (at 10 µM) is -0.2% (inactive); in assay [5] (stimulation, at 2 µM), 1.6%. The insulin secretion stimulation in assay [6] was 1.6% (inactive). Besides, the viability decrease in [7] was -31.1% (inactive). Further, the tube area decrease in assay [8] was -14.6% (inactive). Moreover, the GLP1 secretion stimulation in assay [9] was -0.5% (inactive). Also, the inhibition of viability in assay [10] was -1.83% (inactive). In addition, the values for the viability decrease (inhibition) in [11] and in assay [12] were 15% (inactive) and -3.1% (inactive), respectively. Also, the fold change was 1 (inactive) and 0.779 (inactive) in assay [19] (setting [22]); 1.38 and 0.877 in [19] (setting [23]). The cell count is 7820 and 5180 in [19] (setting [24]); 7800 and 6650 in assay [19] (setting [25]). Besides, the z-score in assay [15] (setting [20]) was -0.397 (inactive); in assay [15] (setting [21]), 0.665. Also, the remaining NAD in [16] is 10 nM (inactive). The luciferase signal in assay [17] was 344 AU (active). The log fold change Tl+ flux in the assay on F380Y is 0.00732 (inactive).
For `C[C@@H](O)[C@H]1C(=O)N2C(C(=O)O)=C(S[C@@H]3CN[C@H](C(=O)N(C)C)C3)[C@H](C)[C@H]12`, the parasite load remaining in assay [18] is 81% (inactive) and 101% (inactive) and 24.6% (inactive). Besides, in assay [18], the viability was 74.6% and 72.6% and 92%. Further, the fluorescence ratio in [1] was 1.04 (inactive); in assay [4] it was 0.99 (inactive). Also, the inhibition was 2.77% (inactive) in assay [2] and -0.87% (inactive) in assay [3]. Moreover, the nuclear beta-catenin stimulation in assay [5] (at 10 µM) is -1.7% (inactive) and -0.1% (inactive); in assay [5] (stimulation, at 2 µM), 1% and 0.5%. Moreover, in assay [6], the insulin secretion stimulation is 1.9% (inactive) and 2% (inactive). Besides, in assay [7], the viability decrease was -24.1% (inactive) and -19.8% (inactive). Besides, in assay [8], the tube area decrease is -3.2% (inactive) and 11.7% (inactive). For the same compound, the GLP1 secretion stimulation in [9] was -1.2% (inactive) and -6.2% (inactive). Further, the inhibition of viability in assay [10] was 3.6% (inactive) and 6.7% (inactive). Also, the viability decrease (inhibition) in assay [11] is 9.5% (inactive) and 15.1% (inactive); in [12] it was -2.2% (inactive) and -3.6% (inactive). Further, the fold change in [19] (setting [22]) is 0.969 (inactive) and 0.909 (inactive); in [19] (setting [23]), 0.61 and 1.16. The cell count in assay [19] (setting [24]) is 9470 and 9550; in assay [19] (setting [25]), 9770 and 10500. Further, the z-score in assay [15] (setting [20]) was 0.815 (inactive) and 0.0614 (inactive); in [15] (setting [21]), 1.23 and -0.866. The remaining NAD in [16] is 10 nM (inactive). The log fold change Tl+ flux with F380Y is 0.000985 (inactive).
